# Results filed as inconclusive are left out. The source made the active and inactive calls. How the source made its calls: active means hit-call score of the fitted dose curve at least 0.9, where 1 is the maximum; inconclusive means response in the unintended direction; inactive means score below 0.9. Peptide text beside a SMILES is read from it.
# Assay: CCTE_Shafer_MEA_acute_LDH: CCTE's Lactate Dehydrogenase Assay for Cytotoxicity in the Neural Acute Assay, Shafer Lab (AID 2284086);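 further: active means LDH release rises above DMSO vehicle level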
# Experimental: CCTE_Shafer_MEA_acute assay is conducted using Axion Biosystems 48 well microelectrode array (MEA) plates and Maestro recording system. Each well of the MEA plate contains a grid of 16 microelectrodes embedded in the culture surface. Electrically active cells, such as neurons, can be cultured over the electrodes, and electrical activity in these cells can be recorded extracellularly. The spontaneous firing of neurons is captured from each electrode on a microsecond timescale providing both temporally and spatially precise data. […] The CCTE_Shafer_MEA_acute assay uses primary cultures of rat cortical neurons. As these cultures mature over time, neural networks develop functional activity and form cohesive networks in which electrical activity can be highly coordinated. Baseline 40-minute recordings are made on days post-plating 13 or 15, followed by a secondary 40-minute recording after chemical exposure.CCTE_Shafer_MEA_acute_LDH is a component of the CCTE_Shafer_MEA_acute assay. It measures the lactate dehydrogenase enzyme activity using spectrophotometry.Data from the assay component CCTE_Shafer_MEA_acute_LDH was analyzed into 1 assay endpoint. This assay endpoint, CCTE_Shafer_MEA_acute_LDH, was analyzed in the positive analysis fitting direction relative to DMSO as the negative control and baseline of activity. Using a type of viability reporter, gain-of-signal activity can be used to understand cell viability.
# Immediately following the 40 min recording in the presence of compounds, 50 uL of media was removed from each well and transferred to a sterile 96-well plate. This was used to determine LDH released from cells during compound exposure using a kit from Promega where absorbance was determined in a Molecular Devices VersaMax plate reader at 490 nm.
row,SMILES,outcome
1,Cc1c(C(=O)c2c[nH]n(C)c2=O)ccc(S(C)(=O)=O)c1C1=NOCC1,inactive
2,CC/C=C\CCOC(=O)c1ccccc1O,inactive
3,Oc1ccccc1Cc1ccccc1O,inactive
4,Nc1nc(N)nc(-c2ccccc2)n1,inactive
5,c1ccc(Nc2cccc3ccccc23)cc1,inactive
6,Nc1cccc(N)n1,inactive
7,CCCC(C)C(=O)OCC (configuration not stated),inactive
8,CC(C)C(=O)OCCc1ccccc1,inactive
9,COC(=O)[C@H](Cc1ccccc1)NC(=O)[C@@H](N)CC(=O)O (H-Asp-Phe-OMe),inactive
10,CC(CCC(=O)O)(c1ccc(O)cc1)c1ccc(O)cc1,inactive
11,CC1(C)CC(O)CC(C)(C)N1[O],inactive
12,CCCCCCCCCCCC(=O)N(C)CC(=O)O,inactive

# — PubChem BioAssay (EPA / NIEHS)
